Screening data: PubChem BioAssay, several laboratories
AddAB inh: less growth of phage-infected E. coli with AddAB; E. coli expressing H. pylori AddAB, absorbance growth; inhibition, % at 11.9 µM; hit rate 0.29% among 330,000; AID 435030; in the data active means inhibition above about 12%
E coli growth-1: inhibitors of Escherichia coli growth. OD600, 23 h; hits give low values. OD600 absorbance (test concentration not listed). hit rate 0.21% among 330,000;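 active means OD600 absorbance below the run mean of sample wells minus 3.6 SD, in any replicate, cut at about 0.56 in these data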
E coli growth-2: counter-screen for AddAB inhibitors: E. coli growth inhibition; E. coli V3065 growth, OD600 absorbance, 18 h; inhibition, % at 11.9 µM; hit rate 0.27% among 330,000;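 active means inhibition above the campaign's mean inhibition across all tested compounds plus 3 SD, cut at about 9.9% in these data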;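 further: uninfected addAB+ strain grown without phage in ampicillin broth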
phage Ecoli inh: E. coli growth loss with phage present. growth absorbance. inhibition, % at 11.9 µM. hit rate 0.26% among 360,000. AID 651602; in the data active means inhibition above about 11%
Tat export inh: E. coli Tat transport inhibition | inhibition, % at 10 µM | E. coli MC4100 TorA-mCherry Tat export, fluorescence | hit rate 0.036% among 340,000;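 active means mean replicate inhibition at least 50% and at least half of replicates individually reaching 50%; inconclusive means only one of the two criteria met; inactive means neither criterion met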;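 further: exported cargo escapes ClpAP degradation while cytoplasmic cargo is degraded and loses fluorescence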
RecBCD conf: growth loss of phage-infected V66 E. coli, RecBCD confirmation screen; hit rate 45% among 890; E. coli V66 + T4 2- phage, growth OD; inhibition, % at 11.9 µM; shares compounds with phage Ecoli inh;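 active means mean inhibition over triplicates exceeding the hit threshold derived in the original primary screen, cut at about 11% in these data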
Ecoli viability: bacterial viability inhibition counter-screen for RecBCD | hit rate 29% among 890 | E. coli viability, absorbance (OD) growth | inhibition, % at 11.9 µM | shares compounds with phage Ecoli inh | AID 651983; in the data active means inhibition above about 20%;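 further: E. coli strain V66 grown with compound alone and no phage infection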
AddAB counter: growth loss of phage-infected AddAB E. coli, RecBCD counter-screen | shares compounds with phage Ecoli inh | E. coli expressing H. pylori AddAB + T4 phage, OD growth; gene 2 mutant T4, recBCD-deleted host | inhibition, % at 11.9 µM | hit rate 45% among 890;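 active means mean inhibition above the solvent-only control wells' mean plus 3 SD, cut at about 22% in these data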;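 further: higher means less bacterial growth from phage killing when AddAB is blocked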
Numbers stand for hits; . = inactive; ? = inconclusive; / = no result shown. Compounds with a hit are over-represented: about 0.5% of the library has one in this group of screens.

SMILES | AddAB inh | E coli growth-1 | E coli growth-2 | phage Ecoli inh | Tat export inh | RecBCD conf | Ecoli viability | AddAB counter
Cc1cccc(NC(=O)COC(=O)CN2CCCCCC2=O)c1C | . | . | . | 11 | . | . | . | .
Cc1cccc(NC(=O)NNC(=O)c2ccc3ccccc3c2O)c1 | / | . | / | . | . | / | / | /
Oc1ccc(C[C@@H]2CNCCN2CCc2cc(C(F)(F)F)cc(C(F)(F)F)c2)cc1 | . | / | . | . | . | / | / | /
Nc1nc(N)c2cc(S(=O)(=O)c3cccc(C(F)(F)F)c3)ccc2n1 | / | / | / | 24 | / | 32 | 27 | 59
O=C(Nc1ccc(Cl)cc1)Nc1cc([N+](=O)[O-])ccc1F | . | . | . | . | . | / | / | /
CCn1c(SCC(=O)c2cc(OC)ccc2OC)nnc1-c1ccncc1 | . | . | . | . | . | / | / | /
CCOC(=O)c1ccc(NC(=O)CSc2nnc(C3CCCCC3)n2C)cc1 | . | . | . | . | . | / | / | /
O=C(CCCCn1c(=O)c2ccccc2n(Cc2ccccc2)c1=O)NC1CCN(Cc2ccccc2)CC1 | . | . | . | . | . | / | / | /
CCCC(c1nnnn1CS(=O)(=O)c1ccc(C)cc1)N1CCN(c2ccccc2)CC1 (stereo not drawn) | . | . | . | . | . | / | / | /
COCC(C)NC(=O)C1c2ccccc2Oc2ccccc21 (stereo not drawn) | . | . | . | . | . | / | / | /
Oc1cc(-c2ccncc2)cc2cccnc12 | . | . | . | . | . | / | / | /
Cc1[nH]nc(C(F)(F)F)c1N=NN1CCOCC1 | / | / | / | 100 | 83 | 99 | 103 | 100
CC(C)N=c1scc(-c2cccs2)n1/N=C/c1ccc(O)c(O)c1O | . | / | . | 16 | . | . | . | .
COc1ccc(-c2cc(C(=O)N(C)Cc3ccccc3)no2)cc1OC | . | . | . | / | . | / | / | /
CCS(=O)(=O)NCCc1csc(-c2cccnc2)n1 | . | . | . | 97 | . | . | . | .
O=C(Nc1ccccc1)Nc1ccc(Br)c(Cl)c1 | . | . | . | 12 | . | . | . | .
COc1cc2cccc(OC)c(=O)c2c(O)c1OC | . | . | . | . | . | / | / | /
Nc1ncn([C@H]2C[C@H](O)[C@@H](CO)O2)c(=O)n1 | . | / | . | 12 | . | 14 | . | 34
CCN(CC)S(=O)(=O)c1cccc(C(=O)OCC(=O)NC(C)c2ccccc2)c1 (stereo not drawn) | . | . | . | . | . | / | / | /
CCSCCc1nnc(NC(=O)Nc2cccc(C(F)(F)F)c2)s1 | . | . | . | 11 | . | . | . | .
CN1CC(=O)N(CC(=O)Nc2cc(Cl)cc(Cl)c2)C1=O | . | . | . | . | . | / | / | /
Cc1nc(NN=Cc2ccccn2)sc1C | / | . | / | / | / | / | / | /
Cc1c(Cc2ccc3c(c2)OCO3)sc(NC(=O)C(C)(C)C)c1C#N | . | . | . | 100 | . | . | . | .
FC(F)(F)c1cccc(NC(=S)NCc2ccccc2)c1 | . | . | . | 12 | . | . | . | .
CN(C)C(=O)/C(=C/c1ccc(-c2cccc([N+](=O)[O-])c2)o1)NC(=O)c1ccccc1 | . | . | . | 19 | . | . | . | .
SMILES | AddAB inh | E coli growth-1 | E coli growth-2 | phage Ecoli inh | Tat export inh | RecBCD conf | Ecoli viability | AddAB counter
CCCn1c(SCC(=O)NC2CCCC2)nnc1-c1ccccn1 | . | . | . | 38 | . | . | . | .
O=C(CCCc1ccccc1)NCc1cn2ccsc2n1 | . | . | . | 96 | . | . | . | .
Oc1ccc(/C=N/N=C(c2ccccc2)c2ccccc2)c(O)c1O | . | / | . | 14 | . | . | . | .
CCCCCC[N+](C)(C)CCSSCC[N+](C)(C)CCCCCC | . | . | . | . | . | / | / | /
CNc1ncnc(Sc2nc(N)nc3nc[nH]c23)c1[N+](=O)[O-] | / | / | / | 62 | . | 55 | 65 | 79
FC(F)(F)Sc1ccc(NC(=S)NCc2ccccc2)cc1 | . | . | 10 | 13 | . | . | . | .
O=C(NNC(=O)c1ccc2ccccc2c1O)Nc1ccc(F)cc1 | . | . | . | 12 | . | . | . | .
CC(C)OCCCNC(=O)c1ccc(N(C)S(C)(=O)=O)cc1 | . | . | . | . | . | / | / | /
CN(C)/C=C1\N=C(c2ccc(Cl)cc2Cl)OC1=O | . | . | . | . | . | / | / | /
CCOCCCNC(=O)C1CCCN(S(=O)(=O)CC)C1 (stereo not drawn) | . | . | . | . | . | / | / | /
Nc1nc(Sc2ccc([N+](=O)[O-])c3nonc23)c2[nH]cnc2n1 | / | / | / | 39 | . | 44 | 51 | 68
Cc1cc(=O)[nH]c(NN=Cc2c(C)nn(-c3ccccc3)c2Cl)n1 | / | . | / | / | / | / | / | /
O=C(NCc1cccnc1)Nc1cccc(C(F)(F)F)c1 | / | . | / | . | . | / | / | /
CCOC(=O)c1csc(N)n1 | . | . | . | . | . | / | / | /
Cc1nn(-c2ccccc2)c(N2CCCC2)c1/C=N/NC(=O)C1CC1 | . | / | . | . | . | / | / | /
Cc1cc(C)nc(NS(=O)(=O)c2ccc(NC(=O)Cn3c(=O)oc4ccccc43)cc2)n1 | . | . | . | . | . | / | / | /
CCOC(=O)c1c(-c2ccc(F)cc2)csc1NC(=O)C1CCCO1 (stereo not drawn) | . | . | . | . | . | / | / | /
O=C(NCc1ccco1)c1ccc(Cn2cc([N+](=O)[O-])cn2)o1 | . | . | . | . | . | / | / | /
CC(=O)c1ccc(NCC(=O)N2CCN(c3ccccc3)CC2)cc1 | . | . | . | . | . | / | / | /
OC(CNCC1CCCO1)Cn1c2ccccc2c2ccccc21 (stereo not drawn) | . | . | . | . | . | / | / | /
COc1ccc(CCNC(=O)C2CCN(S(=O)(=O)c3ccc(SC)cc3)CC2)cc1 | . | . | . | 17 | . | . | . | .
COc1ccccc1C(=O)NC(CCSC)C(=O)NNC(=O)c1ccccc1O (stereo not drawn) | . | . | . | 12 | . | . | . | .
COc1cccc(OCC(=O)NNC(=O)c2ccc3ccccc3c2O)c1 | / | . | / | 15 | . | . | . | .
Cc1ccc(-c2nn(-c3ccccc3)cc2CO)cc1 | . | . | . | . | . | / | / | /
S=C(Nc1ccc(Oc2ccc(NC(=S)NC3CCCCC3)cc2)cc1)NC1CCCCC1 | . | . | . | . | . | / | / | /
SMILES | AddAB inh | E coli growth-1 | E coli growth-2 | phage Ecoli inh | Tat export inh | RecBCD conf | Ecoli viability | AddAB counter
O=C(Nc1ccccc1)Nc1cccc(C(F)(F)F)c1 | . | . | . | 11 | . | . | . | .
O=C(c1ccc2c(c1)OCO2)N1CCC(Cc2ccccc2)CC1 | . | . | . | . | . | / | / | /
O=C(/C(=N/N=C/c1ccc(O)c(O)c1O)c1ccccc1)c1ccccc1 | . | / | . | 12 | . | . | . | .
COc1ccc(C(CNC(=O)c2cc(S(=O)(=O)N3CCN(c4ccccc4)CC3)ccc2Cl)N(C)C)cc1 (stereo not drawn) | . | . | . | . | . | / | / | /
Cc1nc(N/N=C/c2ccccn2)sc1C | 20 | / | 18 | 16 | / | . | . | .
O=C(NCc1ccc2c(c1)CCO2)Nc1cccc(C(F)(F)F)c1 | . | . | . | 11 | . | . | . | .
CC(=O)N1N=C(c2cccc(O)c2)CC1c1cccs1 (stereo not drawn) | / | . | / | 11 | . | . | . | .
